The source made the active and inactive calls. The call rests on the fitted dose curve; in most records, active means well fitted curve in the direction sought with a large enough effect in the repeat runs; inconclusive means weak or mixed curves; inactive means flat fitted curve, though single readings scatter.
Experiment: qHTS assay to test for compound auto fluorescence at 535 nm (green) in HepG2 cell free culture (AID 720686)
Conditions: Cell-free medium, green autofluorescence 485/535 nm; series mostly up to 91.3 µM
From the text: U.S. Tox21 Program National Center for Advancing Translational Sciences [NCATS] NIH Chemical Genomics Center [NCGC] U.S. Environmental Protection Agency [EPA] National Institutes of Environmental Health Sciences [NIEHS] National Toxicology Program [NTP] U.S. Food and Drug Administration [FDA] Tox21 Assay Overview: Compound auto fluorescence often interferes with screening of the compound library against various biological targets and signaling pathways. Some of these compounds may have fluorophoric properties. Such properties may interfere with the assay outputs resulting in false positives and/or negatives. To decrease such complications and ensure the compound activities are relevant in terms of biological response, the Tox21 10K compound library was screened for auto fluorescence. From the fluorophores used as reporter signals in our screening assays, the auto fluorescence equivalencies of compounds against three fluorophores have been evaluated: Triamterene, Fluorescein and Rose Bengal sodium for blue, green and red fluorescence, respectively. The fluorescence intensities were measured using Excitation/Emission wavelengths at 405/460nm, 485/535nm and 540/590nm for blue, green and red labels, respectively. This assay includes the green fluorescence data.
Tox21 Assay Protocol Summary: 5 uL of culture medium (MEM containing 10% FBS) per well was dispensed into black wall/clear bottom 1536-well plates using a Multidrop Combi Dispenser (ThermoFisher Scientific, Waltham, MA). After 23 nL compound or DMSO vehicle was transferred into assay plate by a pintool work station (Kalypsys, San Diego, CA), fluorescence intensities in the assay plates were measured by an Envision (PerkinElmer, Shelton, CT) plate reader using three labels for measuring blue, green and red fluorescence at […] 460, 535 and 590nm respectively.

| Structure (SMILES) | outcome |
| --- | --- |
| COc1ccccc1N | inactive |
| O=[N+]([O-])c1ccccc1O | inactive |
| Nc1ccc(-c2ccc(N)c(Cl)c2)cc1Cl | inactive |
| CCCCCC[n+]1ccccc1 | inactive |
| Nc1ccc(Cl)cc1 | inactive |
| O=C(O)CCl | inactive |
| CC[N+]1(C)CCCC1 | inactive |
| CCC[N+]1(C)CCCCC1 | inactive |
| C[C@]12CCC(=O)C=C1CC[C@@H]1[C@@H]2CC[C@]2(C)C(=O)CC[C@@H]12 | inactive |
| O=c1nc(O)n(Cl)c(=O)n1Cl | inactive |
| COCC(=O)N(c1c(C)cccc1C)C(C)C(=O)OC (stereo not given) | inactive |
| O=S(=O)(O)O | inactive |
| CCCC[n+]1ccccc1C | inactive |
| C=CCOC(Cn1ccnc1)c1ccc(Cl)cc1Cl (stereo not given) | inactive |
| CCCCn1cc[n+](C)c1 | inactive |
| CNC | inactive |
| CCOP(=S)(OCC)Oc1ccc2c(C)c(Cl)c(=O)oc2c1 | inactive |
| CC(=O)O | inactive |
| Cc1cc(Cl)ccc1OCC(=O)O | inactive |
| CCCCCCn1cc[n+](C)c1 | inactive |

| Structure (SMILES) | outcome |
| --- | --- |
| O=c1[nH]c(=O)n(Cl)c(=O)n1Cl | inactive |
| CCCCCCCCCCn1cc[n+](C)c1 | inactive |
| CCCC[n+]1ccc(C)cc1 | inactive |
| OCCOc1ccccc1 | inactive |
| CCCCCCCCn1cc[n+](C)c1 | inactive |
| C1CCC(NC2CCCCC2)CC1 | inactive |
| N#CS | inactive |
| CCC(=O)C(CC(C)N(C)C)(c1ccccc1)c1ccccc1 (stereo not given) | inactive |
| Oc1cccc2cccnc12 | inactive |
| CCCCCCCCCCCCCC[P+](CCCCCC)(CCCCCC)CCCCCC | inactive |
| Oc1ccccc1-c1ccccc1 | inactive |
| CCn1cc[n+](C)c1C | inactive |
| CCCC[n+]1cccc(C)c1 | inactive |
| CCCC[n+]1ccccc1 | inactive |
| COc1ccc(N)cc1 | inactive |
| CCCCCCCCCCCC(=O)O | inactive |
| COP(=O)(OC)OC=C(Cl)Cl | inactive |
| O=C(O)c1nc(Cl)ccc1Cl | inactive |
| O=C(O)COc1ccc(Cl)cc1Cl | inactive |
| CCCn1cc[n+](C)c1 | inactive |

From PubChem BioAssay (Tox21)
